This is part of a sample that, as a whole, favours compounds with a hit. Of some 83,000 tested, about 20% had one in any assay.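 48-hour exposure, single concentration, 96-well plates; percent growth endpoint where 0 means no net growth. Active: below 10.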 Unmarked numbers belong to inactive results. The source made the active and inactive calls.

The experiment relates to MDA-MB-468 breast. The experiment can be described thus: NCI-60 one-dose screen, 48 h (100 = growth as untreated, 0 = no growth, -100 = all killed). Conditions: 10 µM unless noted.
For the compound `S=c1nc2[nH]c3ccccc3c2n[nH]1`, the growth was 109%.
On to `O=[N+]([O-])c1ccc(Sc2nc(Cl)nc(NC3CCCC3)n2)cc1`, for which the growth was -46.5% [100 µM] (active).
The figure for `O=C(O)c1ccccc1.[Ag]` is 90.4%; for `CCOC(=O)CCC(=O)O[C@H]1[C@H](O[C@@H]2[C@@H](C)[C@H](O[C@H]3C[C@@](C)(OC)[C@@H](O)[C@H](C)O3)[C@@H](C)C(=O)O[C@H](CC)[C@@](C)(O)[C@H](O)[C@@H](C)C(=O)[C@H](C)C[C@@]2(C)O)O[C@H](C)C[C@@H]1N(C)C` it is 109%; for `Cc1[c-]onc1C.Cc1[c-]onc1C.[Ag].[Ag].[NH-]S(=O)(=O)c1ccc(N=Nc2cc(N=Nc3ccc(S([NH-])(=O)=O)cc3)c3c(NC(=O)C(Cl)Cl)cccc3c2OC(=O)C(Cl)Cl)cc1` it is 53.9%.
The figure for `COc1ccc(/C=C2\N=C(c3ccccc3)N(c3cc(OC)c(OC)cc3C(=O)N3N=C(C)CC3=O)C2=O)cc1` is 93%.
The value for `COC(=O)/C=C1/SC(=Nc2ccc([N+](=O)[O-])cc2)N(CCc2c[nH]c3ccc(O)cc23)C1=O` was 56.8%.
Take `Oc1cccc(-c2nc(-c3n[nH]c(=S)n3-c3ccccc3)cc3c2[nH]c2ccccc23)c1`: the growth is 9.85% (active).
The figure for `O=[N+]([O-])c1cccc(-c2nc(-c3ccc(Cl)cc3Cl)cn2-c2ccccc2)c1` is 22.2%; for `O=C1CCCCN1c1ccc(C2=NCCCN2)cc1` it is 82.2%.
`CC(=O)OC[C@H](O)[C@@]1(O)CC[C@H]2[C@@H]3CCC4=CC(=O)CC[C@]4(C)[C@H]3[C@@H](O)C[C@@]21C`: the growth is 112%.
The figure for `CCCN1C=C/C(=C\C(=O)n2ccc3ccccc32)c2ccccc21` is 7.36% (active); for `Cc1cc(C)c2c(c1)N(C)c1ncnc(-n3c(C)nc4cc(C)ccc43)c1CC2C` (stereo not given) it is 3.92% (active).
The value for `Nc1c(C(=O)Nc2ccccc2F)sc2nc3c(cc12)CCCC3` was 26.4%.
The value for `COc1ccc(/C=C/C(=O)c2ccc([N+](=O)[O-])cc2)cc1` was 94.4%; that for `O=C(Nc1ccc(I)cc1)c1cc([N+](=O)[O-])ccc1O` was 9.76% (active).
As for `CC(=O)c1nc2ccccc2n1CC(=O)c1cccc(Cl)c1`, the growth was 32.7%.
The figure for `Cc1ccc(-c2nc(/C=C3/C(=O)N(C)c4ccc(F)cc43)c3ccccn23)cc1` is 101%; for `Cn1c(=O)c2[nH]c(SCC(=O)Nc3ccc(C(=O)/C=C/c4ccccc4Cl)cc3)nc2n(C)c1=O` it is 76.4%.
For `O=c1[nH]c(Cl)nc2c1cnn2-c1ccccc1`, the growth is 101%.
The value for `C=C1C(=O)O[C@H]2[C@H]1CC/C(COC(=O)/C=C\C(=O)NCc1ccc(Cn3c(=O)sn(CCI)c3=O)cc1)=C\CC[C@@]1(C)O[C@@H]21` was -36.2% (active); that for `Clc1ccc(/C=C2\CCCC3=C2N=C2SC=NN2C3c2ccc(Cl)cc2)cc1` (stereo not given) was 90.4%; that for `Nc1nc(-c2cccc([N+](=O)[O-])c2)c(N=Nc2ccc([N+](=O)[O-])cc2Cl)s1` was -10.7% (active).
With `Clc1ccc(/C=N\N=c2\scc(-c3ccc(Cl)cc3)n2/N=C/c2ccc(Cl)cc2)cc1`, the growth is 115%.
`Cc1cc(C(C)(C)C)ccc1S`: the growth is 104%.
For `COC(=O)[C@]12CC[C@@H](C)[C@H](C)[C@@H]1C1=CC[C@@H]3[C@@]4(C)C(C=O)=C[C@@](C)(COC(C)=O)[C@@H]4[C@H](O)C[C@@]3(C)[C@]1(C)CC2`, the growth was -19.2% (active).
Regarding `COc1c(N2CC3CCCNC3C2)c(F)cc2c(=O)c(C(=O)N/N=C/c3ccc(F)cc3)cn(C3CC3)c12` (stereo not given), the growth was 84.4%.
On to `CCCCCCCCC(C)OC(=O)c1nn(C(C)=O)c2ccccc12` (stereo not given), for which the growth is 96.8%.
The value for `O=C(O)c1ccc(Br)nc1` was 88.6%; that for `C=C1SC(=Nc2ccccc2Cl)N(C(=O)c2sc3ccccc3c2Cl)C1(C)C` was 50%; that for `CCN(CC)c1ccc(/C=C/c2ccc3cc(C)ccc3[n+]2CC)cc1` was -24% (active).
The value for `Cc1cc(C(C)(C)CC(C)(C)C)ccc1OCCOCC[N+](C)(C)Cc1ccccc1` was -82.5% (active); that for `CN=C1C=CC(=C(c2ccc(N(C)C)cc2)c2ccc(N(C)C)cc2)C=C1` was -47.5% (active).
The value for `c1ccc(CCSc2ncnc3nc[nH]c23)cc1` was 49%; that for `CCOC(=O)CC1CSC(N/N=C/c2ccc(O)cc2)=N1` (stereo not given) was 108%; that for `Cc1csc(/N=C(N)/N=C(\N)c2cccs2)n1` was 120%.
For `C/C(=C(/c1ccc(Cl)cc1)c1ccc(OCCN)cc1)c1ccc(C)cc1`, the growth is 108%.
The figure for `CCOP(=O)(OCC)OC[C@]12CCC(C)(C)CC1C1=CC[C@@H]3[C@@]4(C)CCCNC(C)(C)[C@@H]4CC[C@@]3(C)[C@]1(C)CC2` (stereo not given in full) is 53.5%; for `Cc1cccc2nc3ccccc3c(Nc3ccc(NS(C)(=O)=O)cc3)c12` it is 67.9%; for `CC(=O)Nc1cc2c(cc1Cl)Cc1cc(Cl)ccc1-2` it is -50.2% (active).

The record behind these values is PubChem BioAssay (NCI).
